“And” between values parts separate entries of the source, which are not always exact repeats. Equal values may be shown once. In all, about 5,500 compounds went through this assay and about 2,000 (36%) were called active. Roughly 18% stayed inconclusive and do not appear here. Rule as the data show it: active = normalized growth mostly below about 0.91 (no sharp cut-off); inconclusive = no clear call, values can overlap the other calls; inactive = mostly above about 0.92. The list shows a part of the results.
Experiment: chemical genetic growth profiling, strain panel (AID 1159580);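 also: tested at 20 µM; growth read once vehicle control cultures reached saturation at 30 °C; 1 = growth at the plate median or of vehicle wells; lower values mean less growth of the strain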
Conditions: S. cerevisiae deletion strains, growth OD

Measured: normalized growth

CC1(C)S[C@@H]2C(N3C(=O)[C@@H](c4ccccc4)NC3(C)C)C(=O)N2[C@H]1C(=O)O (some centres not stated)
inactive: locus YAL021C, strain ccr4, hits give low values 1.03 | locus YAL026C, strain drs2, hits give low values 1.02 | locus YAL030W, strain snc1, hits give low values 1 | locus YBL061C, strain skt5, hits give low values 1.02 | locus YBR009C, strain hhf1, hits give low values 1.03 | locus YBR021W, strain FUR4, hits give low values 0.994 | locus YBR023C, strain chs3, hits give low values 1.04 | locus YBR171W, strain sec66, hits give low values 1.04 | locus YBR229C, strain ROT2, hits give low values 1.01 | locus YBR231C, strain swc5, hits give low values 0.975 | locus YBR279W, strain paf1, hits give low values 1.02 | locus YCL011C, strain gbp2, hits give low values 1.03 | locus YCL016C, strain dcc1, hits give low values 1.06 | locus YCL029C, strain bik1, hits give low values 1.02 | locus YCL061C, strain MRC1, hits give low values 1.03 | locus YCL069W, strain vba3, hits give low values 1.02 | locus YCR088W, strain abp1, hits give low values 1.02 | locus YDL005C, strain med2, hits give low values 1.02 | locus YDL035C, strain GPR1, hits give low values 1 | locus YDL040C, strain nat1, hits give low values 1.01 | locus YDL074C, strain BRE1, hits give low values 1.02 | locus YDL101C, strain DUN1, hits give low values 1.01 | locus YDL185W, strain tfp1, hits give low values 1.02 | locus YDL192W, strain arf1, hits give low values 1.03 | locus YDR001C, strain nth1, hits give low values 1.01 | locus YDR069C, strain doa4, hits give low values 0.977 | locus YDR101C, strain arx1, hits give low values 1.01 | locus YDR137W, strain rgp1, hits give low values 1.11 | locus YDR159W, strain sac3, hits give low values 0.958 | locus YDR162C, strain NBP2, hits give low values 1 | locus YDR195W, strain ref2 1.01 | locus YDR297W, strain sur2, hits give low values 0.98 | locus YDR318W, strain mcm21, hits give low values 1.02 | locus YDR334W, strain swr1, hits give low values 1.02 | locus YDR335W, strain msn5, hits give low values 0.989 | locus YDR388W, hits give low values 1.03 | locus YDR392W, strain spt3, hits give low values 0.952 | locus YDR502C, strain sam2, hits give low values 1.03 | locus YEL003W, strain gim4, hits give low values 1.02 | locus YEL037C, strain rad23, hits give low values 1.02 | locus YEL061C, strain CIN8 (second series), hits give low values 1.02 | locus YEL061C, strain CIN8, hits give low values 1.01 | locus YER015W, strain faa2, hits give low values 1 | locus YER016W, strain bim1, hits give low values 1.01 | locus YER110C, hits give low values 1.04 | locus YER111C, strain swi4, hits give low values 1.03 | locus YER155C, strain BEM2 (second series), hits give low values 0.975 | locus YER155C, strain BEM2, hits give low values 1 | locus YER167W, strain BCK2, hits give low values 1 | locus YFR010W, strain ubp6, hits give low values 1.03 | locus YGL078C, strain dbp3, hits give low values 1.03 | locus YGL086W, strain mad1, hits give low values 0.996 | locus YGL167C, strain pmr1, hits give low values 1.02 | locus YGL173C, strain kem1, hits give low values 1.03 | locus YGL227W, strain vid30, hits give low values 1.02 | locus YGL240W, strain doc1, hits give low values 0.972 | locus YGL248W, strain PDE1, hits give low values 1.01 | locus YGL253W, strain hxk2, hits give low values 1.02 | locus YGR078C, strain PAC10, hits give low values 1 | locus YGR135W, strain pre9, hits give low values 1.04 | locus YGR252W, strain gcn5, hits give low values 1.01 | locus YHR013C, strain ard1, hits give low values 1.06 | locus YHR027C, strain rpn1, hits give low values 1.02 | locus YHR030C, strain SLT2, hits give low values 1.01 and 0.988 | locus YHR079C, strain IRE1 (second series), hits give low values 1.02 | locus YHR079C, strain IRE1, hits give low values 0.979 | locus YHR094C, strain hxt1, hits give low values 1.03 | locus YHR129C, strain ARP1, hits give low values 0.995 | locus YHR142W, strain chs7, hits give low values 1.05 | locus YHR200W, strain rpn10, hits give low values 1.03 | locus YIL066C, strain RNR3, hits give low values 1 | locus YIL073C, strain SPO22, hits give low values 1.06 | locus YIL125W, strain kgd1, hits give low values 1.02 | locus YIR030C, strain dcg1, hits give low values 1.03 | locus YJL092W, strain hpr5, hits give low values 1.02 | locus YJL095W, strain BCK1 (second series), hits give low values 0.987 | locus YJL095W, strain BCK1, hits give low values 1.02 and 0.98 | locus YJL115W, strain asf1, hits give low values 1.02 | locus YJL129C, strain trk1, hits give low values 1.04 | locus YJL134W, strain LCB3, hits give low values 1.01 | locus YJL154C, strain vps35, hits give low values 1.02 | locus YJL164C, strain tpk1, hits give low values 1.04 | locus YJL166W, strain qcr8, hits give low values 1.02 | locus YJL168C, strain set2, hits give low values 1.03 | locus YJL187C, strain SWE1 (second series), hits give low values 1 | locus YJL187C, strain SWE1, hits give low values 0.974 | locus YJR066W, strain TOR1, hits give low values 0.944 | locus YKL009W, strain mrt4, hits give low values 0.99 | locus YKL068W, hits give low values 1.01 | locus YKL085W, strain MDH1 (second series), hits give low values 1.02 | locus YKL085W, strain MDH1, hits give low values 1.02 | locus YKL160W, strain elf1, hits give low values 1.05 | locus YKR001C, strain vps1, hits give low values 1.04 | locus YKR026C, strain gcn3, hits give low values 1.02 | locus YKR091W, strain srl3, hits give low values 1.02 | locus YLL001W, strain dnm1, hits give low values 1.04 | locus YLL026W, hits give low values 1.02 | locus YLL041C, strain sdh2, hits give low values 1 | locus YLR027C, strain aat2, hits give low values 1 | locus YLR039C, strain RIC1, hits give low values 1.03 | locus YLR058C, strain SHM2, hits give low values 1.01 | locus YLR102C, strain apc9, hits give low values 1.03 | locus YLR113W, strain HOG1, hits give low values 1 | locus YLR221C, strain rsa3, hits give low values 1.03 | locus YLR258W, strain gsy2, hits give low values 0.999 | locus YLR262C, strain YPT6 (second series), hits give low values 1.11 | locus YLR262C, strain YPT6, hits give low values 1.05 | locus YLR268W, strain sec22, hits give low values 1.02 | locus YLR320W, strain mms22, hits give low values 1.08 | locus YLR330W, strain CHS5, hits give low values 1 | locus YLR342W, strain FKS1 (second series), hits give low values 0.997 | locus YLR342W, strain FKS1, hits give low values 1.03 | locus YLR357W, strain rsc2, hits give low values 1.01 | locus YLR370C, strain arc18, hits give low values 1 | locus YLR371W, strain rom2, hits give low values 1.01 | locus YLR384C, strain iki3, hits give low values 1.02 | locus YLR418C, strain cdc73, hits give low values 1.03 | locus YML016C, strain PPZ1, hits give low values 1.01 | locus YML032C, strain rad52, hits give low values 1.02 | locus YML120C, strain ndi1, hits give low values 1.05 | locus YML124C, strain tub3, hits give low values 1.02 | locus YMR058W, strain fet3, hits give low values 1.01 | locus YMR078C, strain ctf18, hits give low values 1.03 | locus YMR125W, strain sto1, hits give low values 1.03 | locus YMR129W, hits give low values 1.02 | locus YMR205C, strain PFK2, hits give low values 0.992 | locus YMR223W, strain ubp8, hits give low values 1.04 | locus YMR231W, strain pep5, hits give low values 1.02 | locus YMR263W, strain SAP30, hits give low values 1 | locus YMR307W, strain GAS1, hits give low values 1.01 | locus YNL067W, strain RPL9B, hits give low values 1.01 | locus YNL071W, strain lat1, hits give low values 1.03 | locus YNL183C, strain NPR1, hits give low values 0.95 | locus YNL209W, strain ssb2, hits give low values 1.02 | locus YNL233W, strain BNI4, hits give low values 1 | locus YNL248C, strain rpa49, hits give low values 1.03 | locus YNL250W, strain rad50, hits give low values 1.05 | locus YNL271C, strain bni1, hits give low values 1.04 | locus YNL298W, strain CLA4, hits give low values 1.04 | locus YNL307C, strain MCK1, hits give low values 1.03 | locus YNL322C, strain KRE1 (second series), hits give low values 1.05 | locus YNL322C, strain KRE1, hits give low values 1 | locus YNR049C, strain mso1, hits give low values 0.993 | locus YNR052C, strain pop2, hits give low values 1.02 | locus YOL006C, strain TOP1, hits give low values 1.03 | locus YOL012C, strain htz1 0.716 | locus YOL147C, strain pex11, hits give low values 1.03 | locus YOR001W, strain rrp6, hits give low values 1.01 | locus YOR061W, strain CKA2, hits give low values 1.01 | locus YOR069W, strain VPS5, hits give low values 1 | locus YOR070C, strain gyp1, hits give low values 1.03 | locus YOR080W, strain dia2, hits give low values 1.05 | locus YOR083W, strain WHI5, hits give low values 1.03 | locus YOR106W, strain vam3, hits give low values 1.02 | locus YOR136W, strain idh2, hits give low values 1.03 | locus YOR144C, strain elg1, hits give low values 1.02 | locus YOR184W, strain ser1, hits give low values 1.05 | locus YOR231W, strain MKK1, hits give low values 0.997 | locus YOR265W, strain rbl2, hits give low values 1.03 | locus YOR270C, strain vph1, hits give low values 1.08 | locus YOR290C, strain snf2, hits give low values 0.962 | locus YOR316C, strain cot1, hits give low values 1.03 | locus YPL051W, strain arl3, hits give low values 1.04 | locus YPL078C, strain atp4, hits give low values 1.03 | locus YPL106C, strain sse1, hits give low values 1.01 | locus YPL240C, strain hsp82, hits give low values 0.985 | locus YPL256C, strain CLN2, hits give low values 0.982 | locus YPR119W, strain clb2, hits give low values 1.03 | locus YPR141C, strain kar3, hits give low values 1.03 | locus YPR163C, strain tif3, hits give low values 1.04 | locus YPR167C, strain met16, hits give low values 1.02 | strain wtn01, hits give low values 1.04

Source: PubChem BioAssay AID1159580 (chemical genetic matrix, 2015)
